The list is not random: actives were taken first. Their share in the collection is about 3.5%.
ERa SRC1 pot: enhances coactivator binding to human estrogen receptor alpha; AID 639; P03372; TR-FRET ERalpha-LBD/SRC-Cy5 coactivator binding, 2 h; 100 = basal binding, no effect; coactivator binding (% of control), % at 25.6 µM; 86,000 compounds, 1.3% hits; in the data active = activity above about 200%;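 also: binding measured in presence of low estradiol as agonist stimulus; 0% = peptide alone without receptor and 100% = receptor with peptide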
ERa SRC1 inh: blocks coactivator binding to human estrogen receptor alpha; P03372; TR-FRET ER-alpha LBD / SRC-1 peptide, estradiol-bound; inhibition, % at 25.6 µM; 86,000 compounds, 1.7% hits; AID 629; in the data active = inhibition above about 50%;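 also: 0% = receptor plus peptide control and 100% = peptide only without receptor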
ERb SRC1 inh: ER-beta (human) coactivator binding inhibition; Q92731; TR-FRET ER-beta LBD / SRC1-Cy5 peptide binding; receptor agonist-loaded with 1 µM estradiol; inhibition, % at 25.6 µM; 86,000 compounds, 1.3% hits;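 active = compounds whose percent inhibition of the receptor-coactivator binding signal exceeds about 50% in the single-dose screen, limit read from the data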;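 also: 0% = receptor plus peptide wells without compound and 100% = peptide-only wells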
Target sequence (Q92731 whole entry, looked up, the tested form may be a part): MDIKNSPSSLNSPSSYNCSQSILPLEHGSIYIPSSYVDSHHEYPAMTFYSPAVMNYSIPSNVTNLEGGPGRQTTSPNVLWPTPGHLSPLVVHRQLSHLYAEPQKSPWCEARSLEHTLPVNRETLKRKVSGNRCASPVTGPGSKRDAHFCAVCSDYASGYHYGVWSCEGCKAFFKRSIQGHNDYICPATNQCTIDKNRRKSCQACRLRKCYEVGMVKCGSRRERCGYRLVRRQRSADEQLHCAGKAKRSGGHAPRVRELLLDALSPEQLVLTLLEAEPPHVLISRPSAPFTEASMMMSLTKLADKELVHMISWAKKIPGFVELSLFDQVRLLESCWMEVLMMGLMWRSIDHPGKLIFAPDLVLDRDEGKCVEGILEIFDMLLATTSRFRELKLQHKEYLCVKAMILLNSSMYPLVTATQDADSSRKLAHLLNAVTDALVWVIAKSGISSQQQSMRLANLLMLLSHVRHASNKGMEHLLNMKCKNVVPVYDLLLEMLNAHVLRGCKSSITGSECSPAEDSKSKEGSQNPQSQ
Mac1 fbg inh: inhibitors of human CD11b/CD18 binding to fibrinogen. inhibition, % at 10 µM. AID 1497. 93,000 compounds, 0.54% hits. K562 CD11b/CD18 adhesion to fibrinogen, ATPlite luminescence; Mn2+ added to activate the integrin. P05107+P11215;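 active = primary inhibition of 50% or more at 10 µM, then 40% or more on retest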
FAK inh: blocks human focal adhesion kinase activity. biochemical FAK kinase activity assay. inhibition, %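 (tested at 7 µM)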. Q05397. 97,000 compounds, 0.84% hits. AID 727; in the data active = inhibition above about 19%;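 also: 0% = DMSO and 100% = reference compound high control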
CD11b adhes enh: increases human CD11b/CD18 adhesion to fibrinogen | P05107+P11215 | K562 CD11b/CD18 adhesion to fibrinogen, ATPlite luminescence | activation, % at 10 µM | 93,000 compounds, 0.07% hits | AID 1499;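 active = 10 µM primary screen giving 50% or more activity, confirmed by 40% or more on retest at that dose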
* marks the source's active call; other numbers are inactive results; / = no result shown; [ ] = remark or other dose.

SMILES	ERa SRC1 pot	ERa SRC1 inh	ERb SRC1 inh	Mac1 fbg inh	FAK inh	CD11b adhes enh
CCn1c(SCC(=O)c2ccc(Cl)cc2)nnc1C(C)C	91	14	8	0	0	-3
Cc1ccc(-c2cc(-c3ccccc3)c(C#N)c(N)n2)o1	47	24	22	-26	-4	0
CCc1ccc(NC(=O)c2noc3c2CCC3)cc1	43	81*	77*	11	2	-3
CCC(=Nc1ccc(N)cc1)C1=C(O)C(C(=O)OC)C(C)(C)CC1=O (stereo not given)	123	3	83*[fluorescence artefact?]	2	9	-2
Cc1c(NC(=O)C(C)Oc2ncnc3ccccc23)c(=O)n(-c2ccccc2)n1C (stereo not given)	94	2	-2	12	3	-1
Cc1ccc(S(=O)(=O)N/N=C\c2ccc(Cl)c([N+](=O)[O-])c2)cc1	/	/	/	-40	1	-1
N#Cc1ccc(Oc2nc(C(N)=O)cc(-c3ccccc3)n2)cc1	100	15	-3	10	-4	-2
CCCN1C=CC(=C2C(=O)c3ccccc3C2=O)C=C1	96	4	2	95*	/	-10
COc1cc(C(=O)N2CCN(c3ccc([N+](=O)[O-])cc3)CC2)ccc1OCc1c(C)noc1C	108	-7	-3	4	3	0
CCN1CCn2c3c(c4cc(C)ccc42)CCCC31 (stereo not given)	79	34	56*[fluorescence artefact?]	-7	6	-4
CCCn1nc(NS(C)(=O)=O)c2cc3cccc(C)c3nc21	121	-12	-6	4	-8	-1
O=C(c1csc2c1CCCC2)N1CCN(c2cccc(C(F)(F)F)c2)CC1	88	0	-3	4	1	1
CC(c1ccccc1)n1cnc2ccccc21 (stereo not given)	96	-7	-2	-9	/	3
Cc1sc2ncnc(N3CCN(CCOc4ccc(Cl)cc4)CC3)c2c1C	93	3	-5	99*	-1	-9
COc1ccc(C(c2c(C)[nH]n(-c3ccccc3)c2=O)c2c(C)[nH]n(-c3ccccc3)c2=O)cc1OC	/	/	/	52*	/	-4
COc1ccc(C2C=C(c3ccc(Cl)cc3)Nc3nc(NC(C)=O)nn32)cc1 (stereo not given)	172	70*	22	18	-2	2
COCc1cc(=O)n2c(-c3ccc(C)cc3)n[nH]c2n1	55	45	60*	-2	/	12
CC(C)C(=O)Nc1ccc2c(c1)nc(CCN1CCN(C)CC1)n2C	102	-9	-4	-3	-3	-4
CCN1C(=S)SC(=O)C1=C1C=C(C)N(CCO)C(C)=C1	244*[fluorescence artefact?]	-22	-2	-2	/	-4
Cc1cc(C)cc(OCC(=O)NCCN2CCOCC2)c1	112	-10	85*[fluorescence artefact?]	11	-2	-1
CCNc1ccc(Br)cc(C(=O)/C=C/c2ccccc2Cl)c1=O	94	80*	74*[fluorescence artefact?]	/	0	/
CCOc1ccc2[nH]c(C)cc(=O)c2c1	106	-5	-5	4	-1	-2
Cc1sc2nc(SCC(=O)Nc3c(C)n(C)n(-c4ccccc4)c3=O)n(C)c(=O)c2c1C	24	70*[fluorescence artefact?]	62*[fluorescence artefact?]	3	9	26
COCCNC(=O)c1cc2ncc(Br)cn2n1	72	46	39	4	1	-3
O=C(CCn1nnc2ccccc21)Nc1nnc(-c2ccccc2F)s1	248*	10	-1	-3	-10	31
CCCCNc1ccccc1C(=O)OCC(=O)Nc1ccc(S(N)(=O)=O)cc1	/	/	/	-6	1	-3
O=C(c1ccccc1)N1CCN(c2ccc(NCc3ccc4c(c3)OCO4)cc2)CC1	/	/	/	17	1	0
O=C(O)c1cccc(N2CCCC2)c1	103	1	-2	1	-1	-2
Cc1nc(NCCc2ccccc2)c(C#N)c(C)c1[N+](=O)[O-]	/	/	/	10	/	8
CCN=c1scc(-c2ccc3c(c2)NC(=O)CO3)n1N=C1CCCC1	72	16	6	98*	1	-8

From PubChem
